PubChem BioAssay AID652015 (National Center for Advancing Translational Sciences (NCATS), 2013)
Inconclusive results are not listed. Calls follow the shape of the dose curve; as a rule, active = well fitted inhibition curve with a large enough effect; inconclusive = small, poorly fitted or top-dose-only effect; inactive = no such curve, though single readings can be large or run the other way.

biological target: Coelenterazine h 2-monooxygenase (Renilla reniformis) (UniProt P27652); test: qHTS Assay for Inhibitors of Sea Pansy Luciferase from the GSK Published Protein Kinase Inhibitor Set; conditions: purified Renilla luciferase, luminescence; series mostly up to 57.5 µM; activity change, negative = inhibition: at the top concentration
How it was run: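 qHTS (roughly 60 uM down to 300 pM) against 1 nM Renilla luciferase, substrate coelenterazine h 5 uM, Tris acetate pH 7.5 buffer with NaCl, Tween-20 and BSA. Luminescence measured after an average 2 min incubation.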

Sequence of Coelenterazine h 2-monooxygenase (Renilla reniformis) (P27652 whole entry, looked up): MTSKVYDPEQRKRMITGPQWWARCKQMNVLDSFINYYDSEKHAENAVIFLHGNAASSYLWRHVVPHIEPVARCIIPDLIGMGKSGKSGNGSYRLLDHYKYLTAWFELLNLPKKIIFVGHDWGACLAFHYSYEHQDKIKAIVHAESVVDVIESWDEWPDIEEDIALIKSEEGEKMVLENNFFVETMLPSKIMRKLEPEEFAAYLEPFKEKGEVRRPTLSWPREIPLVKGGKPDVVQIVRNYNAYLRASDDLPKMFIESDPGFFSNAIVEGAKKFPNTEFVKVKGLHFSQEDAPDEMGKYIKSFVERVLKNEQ

Activity change, negative = inhibition, inactive:
CS(=O)(=O)CCNCc1ccc(-c2ccc3ncnc(Nc4ccc(OCc5cccc(F)c5)c(C(F)(F)F)c4)c3c2)o1 48.1%
c1ccc(Oc2ccc(Nc3ncc(-c4ccccc4)o3)cc2)cc1 36.9%
CC1(C)CC(n2cnc(-c3ccc(F)cc3)c2-c2ccnc(N)n2)CC(C)(C)N1 31.7%
Nc1nccc(-c2c(-c3ccc(F)cc3)ncn2C2CCC(O)CC2)n1 (stereo not drawn) 9.21%
Cc1cc(O)cc(C)c1C=Cc1cncc(C(N)=O)c1 28.5%
O=C(Nc1n[nH]c2nc(-c3ccco3)ccc12)C1CC1 30.8%
Cc1ccc(Nc2ccnc(Nc3cccc(C(N)=O)c3)n2)cc1O 2.39%
CS(=O)(=O)CCNCc1nc(-c2ccc3ncnc(Nc4ccc(OCc5cccc(C(F)(F)F)c5)cc4)c3c2)cs1 17.3%
Cc1cc(O)cc(C)c1C=Cc1cncc(C(=O)OC(C)(C)C)c1 37.2%
COc1cc(Nc2ncc(-c3ccccc3)o2)cc(OC)c1 12.4%
N#Cc1ccc(Oc2nccc(-c3c(-c4ccc(F)cc4)ncn3C3CCNCC3)n2)cc1 8.41%
COc1ccc(-c2nn3ncccc3c2-c2ccnc(Nc3ccc(F)c(F)c3)n2)cc1 33.8%
OCCCNc1nccc(-c2c(-c3ccc(F)cc3)nn3cc(C(F)(F)F)ccc23)n1 39.6%
Cc1cccc(Oc2nccc(-c3c(-c4ccc(F)cc4)ncn3C3CCNCC3)n2)c1C 3.94%
Nc1nonc1-c1nc2cnccc2n1C1CC1 21.9%
Oc1[nH]c2ccccc2c1C=Nc1ccc(-n2cncn2)cc1 25.2%
COc1ccc(-c2oc3ncnc(N)c3c2-c2ccc(NC(=O)Nc3cc(C(F)(F)F)ccc3F)cc2)cc1 3.79%
O=C(Nc1n[nH]c2nnc(-c3cccnc3)cc12)C1CC1 31.4%
CN(c1ccc(NC(=O)Nc2ccc(OC(F)(F)F)cc2)cc1)c1ccnc(Nc2cccc(S(N)(=O)=O)c2)n1 0%
CCS(=O)(=O)c1ccc(OC)c(Nc2ncc(-c3cccc(C(C)=O)c3)o2)c1 5.78%
N#Cc1cccc(Nc2nccc(-c3cnn4ncccc34)n2)c1 17.2%
Nc1nccc(-c2c(-c3ccc(F)cc3)ncn2CCCN2CCOCC2)n1 25.3%
CNC(=O)c1cncc(C=Cc2c(C)cccc2C)c1 11.8%
